# Source: PubChem BioAssay (National Center for Advancing Translational Sciences (NCATS))
# A selection: hits, their analogues and other compounds. The true share with any hit is near 2.8%.
# DRD3 agonist: D3 dopamine receptor (human) agonism | 410,000 compounds, 0.58% hits | D3R DiscoveRx beta-arrestin cells, luminescence, 90 min | max activation, % | P35462; in the data active = max activation above about 30%; also: 0% is about no effect
#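 Cells at 1500/well, incubated overnight, then treated with pinned compounds (dopamine as control) for 90 min at 37 degrees C. DiscoveRx reagent added for 30 - 60 minutes at room temperature; luminescence read.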
# D3 antag: blocks the human D3 dopamine receptor. 360,000 compounds, 2.5% hits. D3R cells, DiscoveRx beta-arrestin luminescence, antagonist mode; active compounds read low. P35462. max response, negative = inhibition, %; in the data active = max response below about -50%; inconclusive = no clear call, values can overlap the other calls; also: % is scaled to controls: 0 for no effect and ±100 for the full control effect
#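 Cells expressing the human receptor were seeded at 1500 cells/well, incubated overnight at 37 degrees C in 5% CO2, then exposed to library compounds with dopamine controls for 90 minutes at 37 degrees C before luminescent detection.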
# Giardia killer: Giardia lamblia killing. Giardia lamblia trophozoite viability. activity change, % at 7.66 µM, hits read low. 340,000 compounds, 0.15% hits; in the data active = activity change below about -80%; inconclusive = between about -30% and that limit;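 also: parasites exposed to compound for two days anaerobically before the ATP read; % is scaled to controls: 0 for no effect and ±100 for the full control effect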
#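 Compounds were tested on trophozoites seeded at 100 cells/well and held 48 hrs at 37 deg C anaerobically. An ATP-based luminescent kit measured the remaining live cells.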
# B2AR arrestin: beta2AR (human) beta-arrestin recruitment activity. 330,000 compounds, 0.02% hits. Potency, µM (doses to about 46.1 µM), inactives show top-dose activation, actives largely listed as activators. P07550. beta-arrestin recruitment to beta2AR, cell-based reporter; active = well fitted activation curve with a large enough effect; inconclusive = small, poorly fitted or top-dose-only effect;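 also: potency is read from the fitted curve at half-maximal effect; 0% = DMSO controls and full agonism = EC100 isoproterenol or metaproterenol; nearly all actives have a fitted effect of over 65% in size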
# Target sequence (P07550 whole entry, looked up): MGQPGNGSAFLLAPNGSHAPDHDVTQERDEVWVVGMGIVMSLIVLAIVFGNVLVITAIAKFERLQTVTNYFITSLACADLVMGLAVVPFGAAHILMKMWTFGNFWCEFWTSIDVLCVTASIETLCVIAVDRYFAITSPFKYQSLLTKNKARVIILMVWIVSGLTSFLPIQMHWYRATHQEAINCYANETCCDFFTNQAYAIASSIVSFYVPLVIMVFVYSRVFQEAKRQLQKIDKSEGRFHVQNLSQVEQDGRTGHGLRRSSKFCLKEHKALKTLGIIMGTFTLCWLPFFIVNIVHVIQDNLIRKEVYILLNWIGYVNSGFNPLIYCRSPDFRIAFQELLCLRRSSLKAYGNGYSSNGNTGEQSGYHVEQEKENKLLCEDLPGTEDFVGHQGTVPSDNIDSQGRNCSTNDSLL
# * hit, by the source's call; ? = inconclusive; nt = no result shown; ! = a repeat was not active.
SMILES,DRD3 agonist,D3 antag,Giardia killer,B2AR arrestin
COC(=O)c1ccc(-c2ccc(C3C4C=CCC(C)C4C(=O)N3Cc3ccccc3)c(F)c2)cc1 (stereo unspecified),nt,nt,18,nt
C/C=C(\C)CN1CCN(c2cccc(C)c2C)CC1,-28,-88*,-24,0%
CC1CCCN(CCSc2ccc(Cl)cc2)C1 (stereo unspecified),-13,?,10,0%
NC(=O)CSc1nc2ccccc2c(=O)n1CCc1ccccc1,3,-9,0,0%
COc1ccc(C(=O)N2CCCC(C)(C(=O)NS(=O)(=O)C3CC3)C2)cc1 (stereo unspecified),-13,-53*,nt,nt
COc1cc(NS(=O)(=O)c2c(C(=O)N3CCCCC3)c(C)n(C)c2C)cc(OC)c1OC,7,nt,nt,nt
Cc1cccc(CN2CCc3c([nH]c4ccccc34)C2)c1,-15,-90*,8,4%
Cc1csc(N=Nc2ccc(N(C)C)cc2)[n+]1[O-],-20,-102*,nt,nt
Cc1cccc(Cn2c(-c3ccccc3)nc3ccccc32)c1,-13,nt,nt,nt
CC1CCN(C(=O)c2cc3c(=O)n(C)c4cc(Cl)ccc4c3s2)CC1,-9,nt,nt,nt
COc1ccc(CCC(=O)N2c3ccccc3N=C(c3ccc(C(F)(F)F)cc3)C2C(=O)NC(C)(C)C)cc1 (stereo unspecified),-3,-1,nt,nt
CCc1[nH]nc2c1C1(CCOC1C)C(C#N)=C(N)O2 (stereo unspecified),-8,-57*,-15,0%
O=C(Nc1ccc(Cl)c(C(F)(F)F)c1)c1nc2ccccc2nc1N1CCCCC1,1,nt,nt,nt
CC1CCCCN1S(=O)(=O)c1ccc(C(=O)Nc2nnc(-c3ccccc3Cl)o2)cc1 (stereo unspecified),5,-71*,-11,0%
C/C(=C(\CCO)SS/C(CCO)=C(\C)N(C=O)Cc1cnc(C)nc1N)N(C=O)Cc1cnc(C)nc1N,9,nt,nt,nt
COC(=O)c1ccc(N)c(N=CC2=C(O)CC(C)(C)CC2=O)c1,-8,-51*,2,4%
CCn1cc(C(=O)NCCc2ccc(Cl)cc2)c(=O)c2cc(S(=O)(=O)N3CCC(C)CC3)ccc21,-6,nt,nt,nt
CCOC(=O)CNC(=O)CSc1nnc(NC(=O)c2ccc(C)cc2)s1,6,-1,-87*,0%
CCC(C)NCCOc1ccc(Br)cc1 (stereo unspecified),-5,-68*,5,0%
CCN(CC)CCC(C)OC(c1ccccc1)c1ccccc1 (stereo unspecified),-4,-53*,-1,-1%
O=C(CN1C(=O)C(=O)N(Cc2ccco2)C1=O)c1c[nH]c2ccccc12,7,1,7,0%
C=CCn1c(SCc2c(C)noc2C)nc2sc(C)c(C)c2c1=O,35*,-16,7,0%
O=S(=O)(c1ccccc1)c1nc(-c2cccs2)oc1SCc1ccccc1F,6,nt,nt,nt
C=C1CC(COc2cc(=O)oc3ccccc23)(c2ccccc2)OC1=O (stereo unspecified),-15,-114*,-19,nt
CCOc1ccc(C(=O)Nc2ccc3oc(-c4ccc(C)cc4C)nc3c2)cc1Br,3,nt,nt,nt
SMILES,DRD3 agonist,D3 antag,Giardia killer,B2AR arrestin
COc1cc(OC)c(OC)cc1CNCCSc1nnnn1-c1ccccc1,-11,nt,nt,nt
COc1cccc(/C=N/Nc2nc(Nc3ccc([N+](=O)[O-])cc3)nc(N3CCCC3)n2)c1O,-30,-119*,4,0%
CCOc1ccc(-n2nc(CO)c(C(=O)NCC(c3ccccc3)c3ccccc3)n2)cc1,3,nt,nt,nt
c1ccc(CN2CCc3[nH]c4ccccc4c3C2)cc1,-11,-97*,7,nt
O=C(N/N=C/C1C(c2ccccc2)C1(Cl)Cl)c1cccc(Br)c1 (stereo unspecified),-3,-53*,-11,0%
Cc1ccc(-n2ccnc(NCCc3ccc(S(N)(=O)=O)cc3)c2=O)cc1C,-8,nt,nt,nt
CN(Cc1ccccc1)C(=O)c1ncn(C)c1C(=O)N(C)Cc1ccccc1,1,-7,-18,-1%
NC(=NCCCCCCN=C(N)/N=C(\N)Nc1ccc(Cl)cc1)/N=C(\N)Nc1ccc(Cl)cc1,-60,-51*!,8,-1%
CC(=O)Nc1c(C(=O)NCc2ccccc2)nnn1Cc1ccccc1,2,-56*,6,0%
CN(C)CCCn1c(NC(=O)C2CCCCC2)nc2ccccc21,-22,-52*,3,0%
COc1ccc(NC(=O)C(=O)NCC(c2cccnc2)N2CCc3ccccc3C2)cc1 (stereo unspecified),0,nt,nt,nt
CCCCCCCCn1c(=O)c(C(=O)OC)c(N)c2ccccc21,38*,31,2,0%
CCc1ccc2[nH]c(=O)c(CN(Cc3cccs3)Cc3nnnn3Cc3ccccc3)cc2c1,nt,nt,-20,nt
CCC(O)(CC)C(=O)N/N=C/c1cc(Br)cc(Br)c1O,-26,-66*,8,0%
Cc1ccc(Nc2nc3ccccc3n3nnnc23)cc1,-13,13,9,0%
CC(C)Nc1nc(NCCOc2ccccc2Cl)c2sc(-c3ccccc3)cc2n1,-10,?,nt,nt
Clc1ccc(CSc2nnc(CNc3cccc(Cl)c3)o2)cc1,-21,-57*,3,0%
Cc1ccc(Cl)cc1N1CCN(C(=O)c2c(C)oc3ncnc(N4CCOCC4)c23)CC1,-5,nt,nt,nt
Cc1ccc(SCC(CC(C)C)N2CCN(C)CCC2=O)cc1 (stereo unspecified),nt,nt,-14,nt
Fc1ccc(CNC2CCN(Cc3ccccc3)CC2)cc1,-11,-15,1,0%
CCOC(=O)/C=C/[C@H]1CCc2cccc(C)c2O1,5,-63*,15,0%
Cc1c(C(=O)Nc2ccc(F)cc2)oc2ccc(S(=O)(=O)N3CC(C)CC(C)C3)cc12 (stereo unspecified),-4,-62*,20,-1%
O=C1CC(c2ccco2)CC(O)=C1C=Nc1ccccc1-c1ccccc1 (stereo unspecified),-14,-105*,12,0%
C=C1C(=C/C=C2\CCC[C@]3(C)[C@@H]([C@H](C)/C=C/[C@H](C)C(C)C)CC[C@@H]23)C[C@@H](O)C[C@@H]1O,-6,nt,nt,nt
O=C(NCc1ccccc1)c1cc(C2CCCCN2C(=O)CCc2ccccc2)on1 (stereo unspecified),-2,5,nt,nt
COc1cccc(C(c2nnnn2C(C)(C)C)N2CCN(C/C=C/c3ccccc3)CC2)c1OC (stereo unspecified),-21,-102*,nt,nt
Nc1ncnc2c1[nH]c(=S)n2C1OC(CO)C(O)C1O (stereo unspecified),nt,nt,31,nt
Cc1ccc(OCC(=O)Nc2ccc(C(=O)OCc3cc(=O)n4nc(C5CC5)sc4n3)cc2)cc1,-6,nt,nt,nt
CCOC(=O)c1cc([N+](=O)[O-])sc1NC(=O)CC,-7,-12,-86*,0%
C1=C(CCNc2nnnn2-c2ccccc2)CCCC1,-8,-61*,0,0%
